A selection: hits, their analogues and other compounds. The true share with any hit is near 9%.
HP1b chromo inh – HTS for Inhibitors of HP1-beta Chromodomain Interactions with Methylated Histone Tails. Chromobox protein homolog 1 (Homo sapiens), P83916. AlphaScreen HP1-beta / biotin-H3K9me3 peptide binding. Potency, µM (top dose mostly 114 µM), hits mostly inhibitors. 390,000 compounds, 0.56% hits. AID 540317, 2011; further: nearly all actives have a fitted effect of over 70% in size
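Compound inhibition of the preformed complex between 50 nM HP1-beta and 50 nM biotinylated H3K9me3 peptide was read by AlphaScreen. Buffer was PBS pH 7.4 with 0.01% Tween-20. Incubations ran 30 min at room temperature, with 10 ug/mL donor/acceptor beads.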
JMJD2A Tudor – qHTS Assay for Inhibitors of JMJD2A-Tudor Domain; AlphaScreen JMJD2A-Tudor / H3K4me3 peptide binding; 390,000 compounds, 4.4% hits; Potency, µM (top dose mostly 114 µM), most hits filed as inhibitors; Lysine-specific demethylase 4A (Homo sapiens), O75164; AID 504339, 2011; further: nearly all actives have a fitted effect of over 50% in size
BAZ2B block – qHTS Assay for Inhibitors of BAZ2B | Bromodomain adjacent to zinc finger domain protein 2B (Homo sapiens), Q9UIF8 | AlphaScreen BAZ2B-H3K14Ac peptide displacement | Potency, µM (doses to about 114 µM), most hits filed as inhibitors | 360,000 compounds, 4.4% hits | AID 504333, 2011; further: nearly all actives have a fitted effect of over 60% in size
Target sequence (Q9UIF8 whole entry, looked up, the tested form may be a part): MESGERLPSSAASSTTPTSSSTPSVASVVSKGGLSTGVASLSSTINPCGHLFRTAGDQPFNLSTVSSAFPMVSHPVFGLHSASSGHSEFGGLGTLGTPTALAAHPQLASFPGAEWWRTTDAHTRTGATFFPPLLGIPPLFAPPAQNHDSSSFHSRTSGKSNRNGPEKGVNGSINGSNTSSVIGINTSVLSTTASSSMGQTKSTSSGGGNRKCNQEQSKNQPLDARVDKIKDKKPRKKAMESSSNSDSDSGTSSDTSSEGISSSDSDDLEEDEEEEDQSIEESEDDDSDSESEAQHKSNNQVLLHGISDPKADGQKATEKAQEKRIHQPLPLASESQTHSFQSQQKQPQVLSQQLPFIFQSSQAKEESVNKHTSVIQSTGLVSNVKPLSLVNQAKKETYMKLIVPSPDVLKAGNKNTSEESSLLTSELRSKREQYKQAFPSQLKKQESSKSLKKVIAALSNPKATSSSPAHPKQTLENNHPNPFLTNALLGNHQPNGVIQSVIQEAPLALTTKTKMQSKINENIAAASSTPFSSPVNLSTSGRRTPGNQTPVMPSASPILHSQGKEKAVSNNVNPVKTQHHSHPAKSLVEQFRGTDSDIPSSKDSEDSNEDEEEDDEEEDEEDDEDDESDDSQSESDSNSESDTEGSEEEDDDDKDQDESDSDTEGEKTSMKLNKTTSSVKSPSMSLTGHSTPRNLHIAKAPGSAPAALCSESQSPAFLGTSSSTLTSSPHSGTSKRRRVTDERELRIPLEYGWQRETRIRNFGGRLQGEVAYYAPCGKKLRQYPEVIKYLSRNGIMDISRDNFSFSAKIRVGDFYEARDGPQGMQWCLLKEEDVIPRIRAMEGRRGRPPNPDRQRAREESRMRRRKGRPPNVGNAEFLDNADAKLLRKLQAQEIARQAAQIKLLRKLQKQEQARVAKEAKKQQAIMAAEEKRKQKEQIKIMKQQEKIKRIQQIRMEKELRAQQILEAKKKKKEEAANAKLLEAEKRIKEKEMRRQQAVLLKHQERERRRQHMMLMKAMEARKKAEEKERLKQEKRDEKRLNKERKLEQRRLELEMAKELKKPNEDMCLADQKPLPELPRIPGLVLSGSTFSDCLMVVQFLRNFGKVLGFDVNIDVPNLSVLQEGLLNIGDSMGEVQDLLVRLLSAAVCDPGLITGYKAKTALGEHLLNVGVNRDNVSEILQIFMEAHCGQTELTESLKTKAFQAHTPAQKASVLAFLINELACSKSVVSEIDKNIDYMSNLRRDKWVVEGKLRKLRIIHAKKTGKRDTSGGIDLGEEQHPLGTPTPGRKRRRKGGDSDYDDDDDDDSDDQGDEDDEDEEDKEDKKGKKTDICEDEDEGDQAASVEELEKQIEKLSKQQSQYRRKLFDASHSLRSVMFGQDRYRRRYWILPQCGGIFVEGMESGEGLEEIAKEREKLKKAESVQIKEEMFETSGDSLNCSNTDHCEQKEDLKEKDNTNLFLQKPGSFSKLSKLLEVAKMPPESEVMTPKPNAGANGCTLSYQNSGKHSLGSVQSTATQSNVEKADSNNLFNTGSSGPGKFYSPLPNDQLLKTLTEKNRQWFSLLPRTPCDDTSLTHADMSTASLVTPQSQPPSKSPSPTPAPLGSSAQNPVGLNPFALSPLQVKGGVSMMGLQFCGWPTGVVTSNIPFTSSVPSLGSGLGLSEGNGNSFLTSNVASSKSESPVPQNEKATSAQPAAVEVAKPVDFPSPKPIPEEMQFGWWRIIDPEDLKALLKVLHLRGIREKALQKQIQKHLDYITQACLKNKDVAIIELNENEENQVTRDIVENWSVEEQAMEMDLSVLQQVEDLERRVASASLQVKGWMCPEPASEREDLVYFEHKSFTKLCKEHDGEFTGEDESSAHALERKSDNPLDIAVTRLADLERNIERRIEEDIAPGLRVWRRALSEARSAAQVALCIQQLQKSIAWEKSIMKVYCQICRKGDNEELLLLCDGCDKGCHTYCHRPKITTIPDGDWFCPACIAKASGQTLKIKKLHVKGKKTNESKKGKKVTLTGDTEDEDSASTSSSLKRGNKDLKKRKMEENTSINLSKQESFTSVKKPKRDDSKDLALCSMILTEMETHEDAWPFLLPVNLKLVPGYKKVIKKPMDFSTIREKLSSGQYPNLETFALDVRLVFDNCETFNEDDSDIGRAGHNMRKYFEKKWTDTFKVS
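Inhibition is scored as reduced AlphaScreen emission. The BAZ2B/b-H3(5-23)K14Ac complex (50 nM each) in PBS pH 7.4, 0.01% Tween-20 meets compound (up to 110 uM) for 30 min at RT before bead addition.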
PLK1 PBD block – qHTS for Inhibitors of PLK1-PDB (polo-like kinase 1 - polo-box domain): Primary Screen; Serine/threonine-protein kinase PLK1 (Homo sapiens), P53350; Plk1 PBD binding of FITC phosphopeptide, fluorescence polarization; Potency, µM, hits mostly inhibitors; 360,000 compounds, 2.8% hits; AID 720504, 2013; further: series mostly up to about 57 µM; nearly all actives have a fitted effect of over 65% in size
G9a inh – qHTS Assay for Inhibitors of Histone Lysine Methyltransferase G9a; Histone-lysine N-methyltransferase EHMT2 (Homo sapiens), Q96KQ7; G9a H3K9 monomethylation, AlphaScreen, 2 h; Potency, µM (doses to about 102 µM), most hits filed as inhibitors; 350,000 compounds, 8.8% hits; AID 504332, 2011; further: nearly all actives have a fitted effect of over 75% in size
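Methyltransferase reactions run at room temperature for 2 h (20 nM enzyme, 500 nM biotin-H3K9 peptide, 20 uM SAM) after a 15 min compound preincubation; product detected by AlphaScreen beads and anti-H3K9me1 antibody.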
12-LOX inh – Primary qHTS assay for inhibitors of human arachidonate 12S-lipoxygenase (ALOX12): Round 2; Polyunsaturated fatty acid lipoxygenase ALOX12 (Homo sapiens), P18054; Potency, µM (titrated, usually from 108 µM), most hits filed as inhibitors; 580,000 compounds, 1.1% hits; purified 12hLO, xylenol orange hydroperoxide absorbance; AID 1671190, 2021
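Hydroperoxide product was detected by ferrous iron/xylenol orange as the 573 to 405 nm absorbance ratio. Arachidonic acid at 40 uM (final) was turned over for 30 min at room temperature by 150 nM human 12hLO, pH 7.0 Hepes buffer, after 15 min compound preincubation.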
Numbers stand for hits; . = inactive; ? = inconclusive; / = not tested or not shown; [ ] = dose if it differs, or a comment. The call rests on the fitted dose curve; in most records, active means well fitted curve in the direction sought with a large enough effect; inconclusive means small, poorly fitted or top-dose-only effect, or another doubt; inactive means no such curve, though single readings can be large; an effect the other way counts as inactive or inconclusive.

SMILES | HP1b chromo inh | JMJD2A Tudor | BAZ2B block | PLK1 PBD block | G9a inh | 12-LOX inh
Clc1ccccc1-c1ncnc2ccc(Br)cc12 | . | . | / | . | . | .
Cc1cc(NCc2ccccn2)n2nc(C)c(-c3ccc(Cl)cc3)c2n1 | . | . | . | . | . | .
O=C(Oc1ccc(C(=S)N2CCOCC2)cc1)c1cccc(Cl)c1 | ? | . | . | ? | 45µM | .
O=C(NCc1ccccc1)N1CCC(N2CC3CC(C2)[C@H]2CCCC(=O)N2C3)CC1 (stereo partly drawn) | / | / | / | / | / | .
O=C(Cn1cnc2ccccc2c1=O)Nc1ccc2c(c1)OCO2 | . | . | . | . | . | .
S=c1[nH]nc(Nc2ccccc2Cl)s1 | 22µM | 6.3µM | 45µM | 19µM | 1.4µM | 32µM
CCCNC(=O)CCC1CCN(C(=O)c2ccccc2F)CC1 | / | / | / | / | / | .
Cc1cc(C)n2c(Nc3ccc4c(c3)OCCO4)c(C(C)C)nc2n1 | / | / | / | . | / | .
O=C(NCc1ccccc1)C(c1ccc(C(F)(F)F)cc1)n1c(=O)c(-c2ccccc2)nc2ccccc21 (stereo not drawn) | / | / | / | . | / | .
Cc1cc(C)c2c(N)c(C(=O)N3CCN(c4ncccn4)CC3)sc2n1 | . | 39.8µM | . | ? | ? | ?
Cc1cc(-c2csc(N)n2)c(C)n1C | . | ? | 50.1µM | . | 10µM | ?
O=C(CSc1ccc(Cl)cc1)N1CCOCC1 | . | . | . | . | .[12.7 µM] | .
COc1cc(OC)c(NC(=O)N2CCC(Oc3ncccc3C(=O)N(C)C)C2)cc1Cl (stereo not drawn) | / | / | / | / | / | .
O=C(Nc1nnc(SCC(=O)N2CCOCC2)s1)c1ccccc1 | . | ? | . | ? | 10µM | .
Cc1cccnc1CCNC(=O)CC1C(=O)NCCN1CC1CCCCC1 (stereo not drawn) | . | . | . | . | 39.8µM | .
CC(NCC1COc2ccccc2O1)C(=O)NCc1ccccc1 (stereo not drawn) | 15.8µM | 1.26µM | 35.5µM | . | 44.7µM | .
O=C(Nc1cccc(NC(=O)c2cncc(Br)c2)c1)c1cncc(Br)c1 | . | . | . | . | 45µM | .
COc1ccccc1NC(=S)NC(=O)/C=C/c1cccs1 | . | . | / | . | 44.7µM | 35.5µM
Cc1ccc2nc(SCC(=O)c3c(N)n(C4CC4)c(=O)[nH]c3=O)[nH]c2c1 | ? | . | . | . | 18µM | ?
CC(CC(=O)NCC1(N(C)C)CCCCCC1)NC(=O)c1ccccc1 (stereo not drawn) | / | / | / | / | / | .
CCCNC(=O)CN(C)Cc1nc(-c2ccccc2)oc1C | / | / | / | / | / | .
CCOc1cccc2c1OC(c1cc(OC)c(OC)c(OC)c1)N1N=C(c3ccc(C)o3)CC21 (stereo not drawn) | . | . | ? | . | 12.6µM | /
CCN1C(C(=O)c2ccccc2)=C(OC(=O)COc2ccccc2)c2ccccc2S1(=O)=O | . | 35.5µM | ? | / | 12.6µM | .
COc1ccc(N2C(=O)CC(N3CCN(c4ccc(S(C)(=O)=O)cc4)CC3)C2=O)cc1 (stereo not drawn) | . | . | . | . | 31.6µM | .
c1ccc(CN2CCN(Cc3c[nH]c4ccccc34)CC2)cc1 | . | . | . | . | . | .
SMILES | HP1b chromo inh | JMJD2A Tudor | BAZ2B block | PLK1 PBD block | G9a inh | 12-LOX inh
CCc1ccccc1NC(=O)c1cc(-c2ccc(OC)cc2)on1 | . | . | . | . | . | .
Cc1cc(NC(=O)CSc2nnnn2-c2ccc(C)c(Cl)c2)no1 | . | . | . | . | 45µM | .
CC(NC(=O)/C(C#N)=C/c1ccc([N+](=O)[O-])o1)c1ccccc1 (stereo not drawn) | . | ? | ? | 24µM | 45µM | ?
O=C(CNCc1ccco1)Nc1ccc(N2CCCCCC2)cc1 | 39.8µM | 20µM | 28.2µM | . | 8.91µM | ?
Cn1c(N=NC(=O)c2ccccc2)c(O)c2ccccc21 | 32µM | 32µM | 22µM | 27µM | ? | .
O=C(N(c1ccccn1)c1ccccn1)C12CC3CC(CC(C3)C1)C2 | . | . | . | . | 79µM | ?
O=C(/C=C/c1ccccc1Cl)Nc1ccc(-c2ccccc2)cc1 | / | / | / | / | / | .
COCC(=O)N1CCC(n2nnc3cc(C(F)(F)F)ccc32)CC1 | . | . | . | ? | . | .
O=C(Cn1ccc2cc(S(=O)(=O)N3CCCCCC3)ccc21)N1CCC2(CC1)OCCO2 | / | / | / | / | / | .
O=C1Nc2ccccc2SC1c1ccccc1 (stereo not drawn) | . | . | . | . | .[0.501 µM] | .
CN1CCN(C(=O)c2ccc3c(c2)N(Cc2ccc(Cl)cc2)C(=O)c2ccccc2S3=O)CC1 (stereo not drawn) | . | . | . | . | 79µM | .
CCOC(=O)c1ccc(S(=O)(=O)N2CCN(CC(O)COc3cccc(C(C)=O)c3)CC2)cc1 (stereo not drawn) | . | 18µM | 79µM | . | . | .
Cc1ccc(OCC(=O)N(C)CCc2ccccn2)cc1 | . | 10µM | ? | . | .[2.33 µM] | ?
O=C(CCl)Nc1ccc(-c2ccccc2)cc1 | . | . | . | . | . | .
Cc1cnn(CCC(=O)N2CCCC(c3nnc(Cn4ccnc4)n3C)C2)c1 (stereo not drawn) | / | / | / | / | / | .
COCCNC(=O)/C(C#N)=C1\N=C(NC(=O)c2cccs2)c2ccccc21 | . | . | . | . | . | .
CNC(=O)c1c(NC(=O)c2cccc(N3C(=O)CCC3=O)c2)sc2c1CCC2 | . | . | . | . | / | .
N#Cc1sc2nc(-c3ccccc3)cc(C(F)(F)F)c2c1N | . | . | . | . | . | .

Bioassay records deposited in PubChem BioAssay by National Center for Advancing Translational Sciences (NCATS).
